Experimental data from ChEMBL document CHEMBL3988442, “University of Dundee, Small-Polar-MMV Screening Library” (2021).
The whole screen tested about 48,000 compounds, of which about 13,000 (27%) showed an effect of 50% or more. Some of the results follow.

Test system: Wolbachia pipientis
Test: Anti-Wolbachia Cell-Based Screen
Format: functional
Design: scale not given: in the data most compounds retested in dose-response had high values
Conditions: 5 µM

| SMILES | Percent Effect [%] |
| --- | --- |
| COc1cccc2c1OCC(NC(=O)NCCC(N)=O)C2 (stereo not drawn) | 107.1 |
| CCN(Cc1ccncc1)Cc1c[nH]nc1-c1ccc(F)cc1 | -6.114 |
| CCn1cc(CN2CCCN(C(=O)c3c(C)oc(C)c3C)CC2)cn1 | 105.9 |
| O=C(Nc1ccccc1)C1CN(C(=O)c2cccs2)CC12CCOCC2 (stereo not drawn) | -0.3117 |
| O=C(c1ccno1)N1CCOC[C@H](Oc2ccc(C(F)(F)F)cc2)C1 | -17.29 |
| Cc1noc([C@H]2C[C@H]3CN(C(=O)C4CCOCC4)CC[C@@H]3O2)n1 | -6.774 |
| Fc1ccc2c(c1)C1(CCNCC1)CC2OCC1CC1 (stereo not drawn) | -8.217 |
| CC(C)c1nc2cc(NC(=O)Cn3ccccc3=O)ccc2o1 | 6.336 |
| COCC1COCCC12CCN(Cc1nccs1)CC2.O=C(O)C(F)(F)F (stereo not drawn) | 97.2 |
| CC(C)c1cc(NCc2csc(N(C)C)n2)nc(N)n1 | -34.84 |
| O=C(NS(=O)(=O)c1cccc(C(F)(F)F)c1)c1cnsn1 | 1.908 |
| CC(C)(NCc1ccc(C#N)cc1)c1ccc2c(c1)OCO2 | 0.339 |
| CC(=O)NCCNC(=O)c1sc(-c2ccc(C)cc2C)nc1C | -3.584 |
| COc1ccnc(CN2CCCC(CCc3ccccc3)C2)c1OC (stereo not drawn) | -14.6 |
| CN1C(=O)CO[C@H](c2ccc(NC(=O)NC(C)(C)C)cc2)[C@H]1CO | -13.32 |
| CCOc1cccc(COC(=O)c2cc(Cl)ccn2)n1 | -4.3 |
| Cc1cccc(C)c1OC1CN(C(=O)C2CCN(C(=O)N(C)C)CC2)C1 | -8.295 |

| SMILES | Percent Effect [%] |
| --- | --- |
| CN(CCOCC1CC1)C(=O)Nc1ccc([S+](C)[O-])cc1 (stereo not drawn) | 90.95 |
| CCn1cc(C(=O)N(C)Cc2c(F)cccc2Cl)cn1 | 10.91 |
| CN1CCCN(C(=O)c2cc(-c3cc[nH]n3)n3ccccc23)CC1.O=C(O)C(F)(F)F.O=C(O)C(F)(F)F | 9.313 |
| O=C(NCCNS(=O)(=O)c1ccc2c(c1)CCCC2)c1ccoc1 | 1.057 |
| COc1ccc(CNCCc2cccc(C(N)=O)c2)cc1O | 8.083 |
| CCCc1noc(CCC(=O)N2CCCCC2Cn2cc(C)cn2)n1 (stereo not drawn) | 117.6 |
| Cn1c(-c2ccccc2)nn(CCNS(=O)(=O)c2ccccc2Cl)c1=O | -1.369 |
| Cc1cc(C(=O)N2CCC(O)(Cn3ccc4ccncc43)CC2)on1 | 111.8 |
| O=C(CC(F)(F)F)N1CCc2[nH]nc(-c3ccc4c(c3)OCO4)c2C1 | -1.74 |
| Cc1oncc1C(=O)N1CC[C@H]2CO[C@H](CN3CCCC3)[C@H]2C1 | 2.112 |
| Cc1cccc(CS(=O)(=O)Cc2ccn(C)c(=O)c2)c1 | -8.677 |
| O=C(O)C(F)(F)F.c1ccc(CN2CCOC3(COCCN(c4ncccn4)C3)C2)nc1 (stereo not drawn) | -5.957 |
| O=C(NCC[S+]([O-])c1ccccc1)c1ccc2[nH]c(=O)[nH]c2c1 (stereo not drawn) | 103.1 |
| O=C(c1ccc(F)cc1F)N1CC[C@H](O)[C@@H](N2CCOCC2)CC1 | 0.4748 |
| CN(C)c1nc2c(c(N3CCCC3)n1)CCN(C(=O)c1ccc[nH]1)CC2 | 91.66 |
| c1cc(CNCC2CNc3ccnn3C2)cc(OC2CCCCC2)n1 (stereo not drawn) | 87.88 |
